Assay results published in the supplement of paper PMC10981050.
Values joined by “and” are separate entries in the source; they are usually repeats but may differ in a detail not shown here. Identical values can stand only once. Counter-ions that a name gives are not always drawn.

Legend:
Assay in all cases: cell viability relative to vehicle control; higher = less cytotoxic
Conditions in all cases: 10 µM
K562 = system: K562
Outline: (§1)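 CRISPR-edited SRSF2 P95 mutant and isogenic wild-type clones of four leukaemia lines were screened against Selleck bioactive, kinase and epigenetic probe libraries, with identity-inconsistent compounds removed. Compounds were acoustically dispensed into 384-well plates at a single 10 µM dose, with 2000 cells in 50 µL medium per well. After 48 h, supernatant was removed and CellTiter-Glo luminescence was read. Viability was expressed as percent of the on-plate DMSO vehicle control, analysed in Genedata Screener.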

MARIMO = system: MARIMO
Outline: as §1

MOLM14 = system: MOLM14
Outline: as §1

OCI-AML2 = system: OCI-AML2
Outline: as §1

SMILES | cell viability (K562; SRSF2 genotype: SRSF2 P95H/wt) | cell viability (K562; SRSF2 genotype: SRSF2 wt/wt) [%] | cell viability (MARIMO; SRSF2 genotype: SRSF2 P95H/wt) [%] | cell viability (MARIMO; SRSF2 genotype: SRSF2 wt/wt) [%] | cell viability (MOLM14; SRSF2 genotype: SRSF2 P95H/wt) [%] | cell viability (MOLM14; SRSF2 genotype: SRSF2 wt/wt) [%] | cell viability (OCI-AML2; SRSF2 genotype: P95H/wt) [%] | cell viability (OCI-AML2; SRSF2 genotype: wt/wt) [%]
CCn1cc(C(=O)O)c(=O)c2cc(F)c(N3CCN(C)CC3)cc21 [Pefloxacin mesylate] | 97.5% and 101% | 96.6 | 105 | 100 | 100 | 103 | 109 | 115
Nc1nc2c(ncn2COCCO)c(=O)[nH]1 [Acyclovir (Aciclovir)] | 98% and 101% | 95.1 | 99.2 | 98.3 | 103 | 99.1 | 105 | 102
CCC(=O)NC[C@@H]1C[C@H]1c1cccc2c1CCO2 [Tasimelteon] | 92.1% and 87.6% | 84.4 | 92.1 | 101 | 89 | 93.1 | 88 | 99.3
CCC[S+]([O-])c1ccc2[nH]c(NC(=O)OC)nc2c1 (centres undefined) [Albendazole Oxide (Ricobendazole)] | 88.8% and 83.5% | 80.6 | 85.7 | 88 | 88.2 | 95.4 | 87.8 | 95.5
C=CC(C)(O)CCC=C(C)C (centres undefined) [Linalool] | 100% and 105% | 107 | 101 | 105 | 103 | 104 | 109 | 97.4
CC(=O)O[C@H]1CC/C(C)=C/CC/C(C)=C/C[C@]2(C(C)C)CC[C@@]1(C)O2 [Incensole acetate] | 85.8% and 85.7% | 91.2 | 85.1 | 89.2 | 68.8 | 67.7 | 84.1 | 85.2
NC(=O)[C@@H]1CCCN1C(=O)[C@H](Cc1c[nH]cn1)NC(=O)[C@@H]1CCC(=O)N1 [Protirelin] | 99.8% and 93.1% | 104 | 99.2 | 108 | 101 | 100 | 102 | 100
O=C(/C=C/c1ccc(O)c2c1[C@H](C(=O)O[C@H](Cc1ccc(O)c(O)c1)C(=O)O)[C@@H](c1ccc(O)c(O)c1)O2)O[C@H](Cc1ccc(O)c(O)c1)C(=O)O [Salvianolic acid B] | 96.5% and 101% | 101 | 101 | 108 | 96.7 | 103 | 98.9 | 97.8
N#C[C@@H]1CCCN1C(=O)CNC12CC3CC(CC(O)(C3)C1)C2 [Vildagliptin (LAF-237)] | 87.8% and 87.2% | 84.8 | 81.8 | 88.6 | 83.9 | 89 | 88.8 | 87.7
Nc1nc(Nc2ccc(S(N)(=O)=O)cc2)nn1C(=O)c1c(F)cccc1F | 41.2% and 43.9% | 31.2 | 10.8 | 7.19 | 3.09 | 0.41 | 2.63 | 12
C[C@H](NC(=O)CCc1nc2ccccc2c(=O)[nH]1)c1ccccc1 | 103% | 108 | 106 | 100 | 105 | 100 | 105 | 121
C/C(O)=C(\C#N)C(=O)Nc1ccc(C(F)(F)F)cc1 [Teriflunomide] | 93.8% and 104% | 91.6 | 94.3 | 98.5 | 88.2 | 93.9 | 79.9 | 87.1
CNC(=O)c1ccc(N2C(=S)N(c3cnc(C#N)c(C(F)(F)F)c3)C(=O)C23CCC3)cc1F | 98.6% and 98.8% | 103 | 104 | 110 | 98.4 | 109 | 96.2 | 88.1
O=c1cc(N2CCOCC2)oc2c1ccc1ccccc12 | 96.7% and 102% | 99.6 | 93.3 | 102 | 89.2 | 96.7 | 87.6 | 96.7
CN(C)CCC(c1ccc(Cl)cc1)c1ccccn1 (centres undefined) [Chlorpheniramine Maleate] | 100% and 106% | 98.2 | 91.4 | 105 | 94.7 | 101 | 99.4 | 99.1
C=C1CCOC1=O [2-Methylenebutyrolactone] | 106% and 101% | 104 | 97.3 | 105 | 88.6 | 107 | 125 | 126
O=C(Cn1nnc(-c2ccncc2)c1-c1ccccc1)Nc1ccc(-c2ccccc2)cn1 | 58% and 48.3% | 57.6 | 51.6 | 53.3 | 54.6 | 51.1 | 35.9 | 40.8
Cc1nc(Nc2cnn(C3CCNCC3)c2)nc2c1N(C)C(=O)c1cc3ccccc3cc1N2C | 56% and 67.5% | 60.7 | 50.7 | 63.7 | 15.9 | 5.53 | 19.2 | 22
COc1c2c(cc3oc(COC4OC(CO)C(O)C(O)C4O)cc(=O)c13)OC(C(C)(C)O)C2 (centres undefined) [Prim-o-glucosylcimifugin] | 83.8% and 84.2% | 88.3 | 84 | 94 | 88.3 | 88.2 | 91.8 | 98.1
O=c1[nH]c(=O)c2[nH]cnc2[nH]1 [2,6-Dihydroxypurine] | 107% and 100% | 104 | 106 | 110 | 101 | 107 | 101 | 109
COc1ccc(CCC(=O)c2c(O)cc(O[C@@H]3O[C@H](CO)[C@@H](O)[C@H](O)[C@H]3O[C@@H]3O[C@@H](C)[C@H](O)[C@@H](O)[C@H]3O)cc2O)cc1O [Neohesperidin dihydrochalcone (Nhdc)] | 107% and 83.6% | 84.9 | 82.7 | 90.5 | 82.3 | 86.8 | 89.6 | 84.9
NC[C@H](O)c1ccc(O)c(O)c1 [Noradrenaline bitartrate monohydrate (Levoph] | 86.5% and 94.4% | 98.2 | 92.6 | 94.3 | 85.7 | 93.7 | 96.7 | 103

SMILES | cell viability (K562; SRSF2 genotype: SRSF2 P95H/wt) | cell viability (K562; SRSF2 genotype: SRSF2 wt/wt) [%] | cell viability (MARIMO; SRSF2 genotype: SRSF2 P95H/wt) [%] | cell viability (MARIMO; SRSF2 genotype: SRSF2 wt/wt) [%] | cell viability (MOLM14; SRSF2 genotype: SRSF2 P95H/wt) [%] | cell viability (MOLM14; SRSF2 genotype: SRSF2 wt/wt) [%] | cell viability (OCI-AML2; SRSF2 genotype: P95H/wt) [%] | cell viability (OCI-AML2; SRSF2 genotype: wt/wt) [%]
O=C1C(=O)N(Cc2ccc(Cl)c(Cl)c2)c2ccccc21 [Apoptosis Activator 2] | 62.4% and 47.9% | 37.7 | 25.5 | 33.1 | 3.92 | 1.81 | 32 | 13.7
O=C(O)CCc1ccc(O)cc1 [Phloretic acid] | 99.4% and 99.9% | 94.6 | 93.9 | 104 | 109 | 103 | 99.2 | 105
NS(=O)(=O)c1cc2c(cc1Cl)NC(C(Cl)Cl)NS2(=O)=O (centres undefined) [Trichlormethiazide (Achletin)] | 102% and 101% | 102 | 108 | 99.7 | 94.7 | 106 | 112 | 110
CCCCC(F)(F)[C@@]1(O)CC[C@H]2[C@@H](CC(=O)[C@@H]2CCCCCCC(=O)O)O1 [Lubiprostone] | 101% and 100% | 104 | 93.9 | 98 | 84.5 | 98.8 | 83.6 | 88
Cc1cc(=O)c2c(O)c3c(cc2o1)OC(C)(C)[C@@H](O[C@@H]1O[C@H](CO)[C@@H](O)[C@H](O)[C@H]1O)C3 [Sec-O-Glucosylhamaudol] | 105% and 101% | 114 | 106 | 98.7 | 109 | 101 | 94 | 91.3
NC(=O)C1CCCc2c1[nH]c1ccc(Cl)cc21 (centres undefined) | 97% and 96% | 105 | 89 | 102 | 96 | 99.6 | 91.2 | 92.2
COCCCOc1cc(C[C@@H](C[C@H](N)[C@@H](O)C[C@H](C(=O)NCC(C)(C)C(N)=O)C(C)C)C(C)C)ccc1OC [Aliskiren Hemifumarate] | 104% and 99.9% | 95.5 | 92.3 | 101 | 91.8 | 98.7 | 92.5 | 106
O=C(O)[C@H]1CSC(c2nc3ccc(O)cc3s2)=N1 [D-Luciferin] | 90.6% and 83.7% | 92.3 | 82.4 | 92.8 | 85.8 | 90.7 | 86.7 | 87.9
COc1cc(NC(=O)c2ccc(-c3ccc(Cl)cc3)o2)cc(OC)c1 | 105% and 102% | 103 | 99 | 105 | 113 | 115 | 97.4 | 92.8
CNC(=O)c1c(C)oc2cc(Oc3ncnc4cc(OC)c(OC)cc34)ccc12 [Fruquintinib] | 101% and 96.7% | 97.1 | 98.6 | 99.7 | 95.8 | 105 | 84.3 | 85.4
C[C@@H](C(=O)Nc1ccc(Cl)cc1)C1CCC(c2ccnc3ccc(F)cc23)CC1 (some centres undefined) | 77% and 77.9% | 69.6 | 81 | 70.5 | 61.9 | 76.4 | 56.8 | 54.5
CCN(CC)c1ccc(C=NNC(=O)c2ccc(O)cc2)cc1 | 46.8% and 47.9% | 51.9 | 53.8 | 52.2 | 56.2 | 49.9 | 70.1 | 69.3
C/C1=C2N=C(/C=C3N=C(/C(C)=C4\[N-]C(C(CC(N)=O)C4(C)CCC(=O)NCC(C)OP(=O)([O-])OC4C(CO)OC(n5cnc6cc(C)c(C)cc65)C4O)C4(C)N=C1C(CCC(N)=O)C4(C)CC(N)=O)C(CCC(N)=O)C\3(C)C)C(CCC(N)=O)C/2(C)CC(N)=O.[CH3-].[Co+3] (centres undefined) [Methylcobalamin] | 89.6% and 88.5% | 101 | 88.4 | 88.6 | 90.8 | 94.3 | 95.2 | 97
CC(=O)Nc1ccc(OC(=O)c2ccccc2OC(C)=O)cc1 [Benorylate] | 102% | 98.9 | 104 | 100 | 104 | 101 | 107 | 108
CN(C)C(=O)/C(C#N)=C/c1ccc(-c2nc3cnc4[nH]ccc4c3n2C2CCCCC2)o1 | 99.3% and 98.8% | 98.6 | 80.9 | 89.3 | 49.5 | 71 | 71.5 | 71.5
COc1ccc(-c2cc3c(C)nc(N)nc3n([C@H]3CC[C@H](OCCO)CC3)c2=O)cn1 | 40.2% and 40.4% | 39.5 | 32.4 | 27.5 | 22.9 | 23.3 | 1.55 | 8.86
Cc1ccccc1-c1cc(N2CCN(C)CC2)ncc1N(C)C(=O)C(C)(C)c1cc(C(F)(F)F)cc(C(F)(F)F)c1 [Netupitant] | 90.3% and 95.2% | 94.6 | 104 | 93.8 | 107 | 98.4 | 70.3 | 75.3
CCCN[C@H]1CCc2nc(N)sc2C1 [Pramipexole (Mirapex)] | 102% and 81.8% | 83.3 | 81.9 | 83.9 | 71.3 | 84.3 | 80.9 | 87.8
O=C(O)COc1ccc(Br)cc1C=C1SC(=S)N(Cc2cccnc2)C1=O [Skp2 inhibitor C1 (SKPin C1)] | 34.9% and 35.5% | 35.5 | 18.9 | 18.6 | 5.39 | 2.44 | 3.65 | 9.12
CC(C)NC(=O)C1CCC(n2c(NC(=O)c3ccc(F)cc3)nc3ccc(CN4CCC(C(C)(C)O)CC4)cc32)CC1 (centres undefined) [Belizatinib (TSR-011)] | 59.4% and 65.3% | 56.9 | 41.4 | 45 | 7.89 | 11.3 | 19 | 35.3
CCCc1cc(C(N)=S)ccn1 [Protionamide (Prothionamide)] | 99% and 98.7% | 101 | 98.8 | 102 | 95.4 | 102 | 100 | 112
